The results in this text go back to ChEMBL document CHEMBL1961873, “Compounds: GSK PKIS; Assays: Nanosyn kinase panel” (2012).

The target of experiment [1] is Protein kinase C gamma type (Homo sapiens) (UniProt P05129). The conditions noted are these: at 1 µM.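 Also: each value is an averaged percent inhibition of the enzyme.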
For experiment [2], the target named is T1, Protein kinase C iota type (Homo sapiens) (UniProt P41743).
T1 sequence (whole entry): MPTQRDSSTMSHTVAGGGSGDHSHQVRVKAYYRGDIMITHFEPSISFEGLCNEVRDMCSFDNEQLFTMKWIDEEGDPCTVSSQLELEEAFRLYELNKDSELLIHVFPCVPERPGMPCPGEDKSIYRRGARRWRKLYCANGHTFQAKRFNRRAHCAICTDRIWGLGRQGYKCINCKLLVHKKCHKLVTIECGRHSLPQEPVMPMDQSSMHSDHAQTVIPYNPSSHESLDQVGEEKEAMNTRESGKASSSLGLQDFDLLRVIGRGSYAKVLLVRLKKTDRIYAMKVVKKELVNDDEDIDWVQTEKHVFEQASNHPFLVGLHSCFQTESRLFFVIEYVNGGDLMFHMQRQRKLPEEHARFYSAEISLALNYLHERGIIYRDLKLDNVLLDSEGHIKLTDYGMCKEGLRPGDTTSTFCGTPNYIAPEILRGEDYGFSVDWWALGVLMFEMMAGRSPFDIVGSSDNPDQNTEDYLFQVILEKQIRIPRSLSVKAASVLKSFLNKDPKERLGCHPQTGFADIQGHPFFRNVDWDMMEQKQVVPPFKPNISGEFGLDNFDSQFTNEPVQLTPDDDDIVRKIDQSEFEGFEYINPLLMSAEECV
The conditions noted are these: at 0.1 µM.

Experiment [3] has as its target T1, Protein kinase C iota type (Homo sapiens). The conditions noted are these: at 1 µM.
Experiment [4] deals with Protein kinase C theta type (Homo sapiens) (UniProt Q04759). Particulars: at 0.1 µM.
Experiment [5] shares this target. The conditions noted are these: at 1 µM.
Experiment [6] deals with Protein kinase C beta type (Homo sapiens) (UniProt P05771). The conditions noted are these: at 0.1 µM.
The target is the same in experiment [7]. Particulars: at 1 µM.
Experiment [8] has as its target T2, Serine/threonine-protein kinase D1 (Homo sapiens) (UniProt Q15139).
T2 sequence (whole entry): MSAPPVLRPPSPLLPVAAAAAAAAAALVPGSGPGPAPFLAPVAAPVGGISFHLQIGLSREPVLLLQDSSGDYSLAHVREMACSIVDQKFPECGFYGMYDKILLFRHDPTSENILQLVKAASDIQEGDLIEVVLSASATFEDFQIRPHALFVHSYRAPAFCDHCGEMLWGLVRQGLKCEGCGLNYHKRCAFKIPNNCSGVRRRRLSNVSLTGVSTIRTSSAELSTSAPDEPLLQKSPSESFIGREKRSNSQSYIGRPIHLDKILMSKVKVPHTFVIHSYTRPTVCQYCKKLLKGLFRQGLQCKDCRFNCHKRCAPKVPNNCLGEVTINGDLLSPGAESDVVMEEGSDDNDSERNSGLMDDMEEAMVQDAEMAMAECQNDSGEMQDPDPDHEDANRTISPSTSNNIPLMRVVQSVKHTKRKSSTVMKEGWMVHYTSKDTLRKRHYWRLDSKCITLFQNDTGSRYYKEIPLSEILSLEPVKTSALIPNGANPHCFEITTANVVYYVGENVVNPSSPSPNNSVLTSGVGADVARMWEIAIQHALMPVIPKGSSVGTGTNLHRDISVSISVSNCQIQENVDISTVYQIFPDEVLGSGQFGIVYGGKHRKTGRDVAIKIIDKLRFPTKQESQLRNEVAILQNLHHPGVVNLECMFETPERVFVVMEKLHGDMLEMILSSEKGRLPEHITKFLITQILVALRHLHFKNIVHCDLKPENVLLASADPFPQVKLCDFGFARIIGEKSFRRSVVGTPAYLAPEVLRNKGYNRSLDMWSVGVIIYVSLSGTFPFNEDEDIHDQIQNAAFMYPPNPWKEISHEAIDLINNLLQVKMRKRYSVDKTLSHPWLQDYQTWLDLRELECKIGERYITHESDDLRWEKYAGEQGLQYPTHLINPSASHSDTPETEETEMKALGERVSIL
The conditions noted are these: at 0.1 µM.

Experiment [9] has as its target T2, Serine/threonine-protein kinase D1 (Homo sapiens). The conditions noted are these: at 1 µM.
Experiment [10] concerns the target T3, Serine/threonine-protein kinase D2 (Homo sapiens) (UniProt Q9BZL6).
T3 sequence (whole entry): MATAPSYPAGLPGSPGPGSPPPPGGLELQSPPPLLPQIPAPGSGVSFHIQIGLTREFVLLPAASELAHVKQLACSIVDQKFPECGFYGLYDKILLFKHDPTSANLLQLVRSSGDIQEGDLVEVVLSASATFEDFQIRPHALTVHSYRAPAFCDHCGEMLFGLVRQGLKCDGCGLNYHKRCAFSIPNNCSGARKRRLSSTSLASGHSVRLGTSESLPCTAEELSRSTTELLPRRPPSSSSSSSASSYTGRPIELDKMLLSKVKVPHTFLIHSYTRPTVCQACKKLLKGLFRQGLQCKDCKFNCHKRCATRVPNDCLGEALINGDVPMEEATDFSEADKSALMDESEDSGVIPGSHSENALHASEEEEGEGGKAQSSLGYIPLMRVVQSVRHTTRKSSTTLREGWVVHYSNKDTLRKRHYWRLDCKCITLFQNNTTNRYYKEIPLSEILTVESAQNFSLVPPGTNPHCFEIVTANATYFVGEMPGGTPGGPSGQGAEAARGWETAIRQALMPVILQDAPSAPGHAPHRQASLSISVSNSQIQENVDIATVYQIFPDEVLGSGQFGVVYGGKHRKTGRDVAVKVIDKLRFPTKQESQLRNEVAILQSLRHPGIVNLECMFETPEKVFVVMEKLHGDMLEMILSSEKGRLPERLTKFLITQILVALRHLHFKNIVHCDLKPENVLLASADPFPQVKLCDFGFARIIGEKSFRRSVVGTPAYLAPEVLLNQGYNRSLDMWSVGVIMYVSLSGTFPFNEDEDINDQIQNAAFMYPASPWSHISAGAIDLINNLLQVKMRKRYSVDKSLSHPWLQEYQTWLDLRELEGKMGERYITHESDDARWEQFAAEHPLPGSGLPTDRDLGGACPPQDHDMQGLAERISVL
The conditions noted are these: at 0.1 µM.

In experiment [11] the target is T3, Serine/threonine-protein kinase D2 (Homo sapiens). Particulars: at 1 µM.
Experiment [12] has as its target T4, Serine/threonine-protein kinase D3 (Homo sapiens) (UniProt O94806).
T4 sequence (whole entry): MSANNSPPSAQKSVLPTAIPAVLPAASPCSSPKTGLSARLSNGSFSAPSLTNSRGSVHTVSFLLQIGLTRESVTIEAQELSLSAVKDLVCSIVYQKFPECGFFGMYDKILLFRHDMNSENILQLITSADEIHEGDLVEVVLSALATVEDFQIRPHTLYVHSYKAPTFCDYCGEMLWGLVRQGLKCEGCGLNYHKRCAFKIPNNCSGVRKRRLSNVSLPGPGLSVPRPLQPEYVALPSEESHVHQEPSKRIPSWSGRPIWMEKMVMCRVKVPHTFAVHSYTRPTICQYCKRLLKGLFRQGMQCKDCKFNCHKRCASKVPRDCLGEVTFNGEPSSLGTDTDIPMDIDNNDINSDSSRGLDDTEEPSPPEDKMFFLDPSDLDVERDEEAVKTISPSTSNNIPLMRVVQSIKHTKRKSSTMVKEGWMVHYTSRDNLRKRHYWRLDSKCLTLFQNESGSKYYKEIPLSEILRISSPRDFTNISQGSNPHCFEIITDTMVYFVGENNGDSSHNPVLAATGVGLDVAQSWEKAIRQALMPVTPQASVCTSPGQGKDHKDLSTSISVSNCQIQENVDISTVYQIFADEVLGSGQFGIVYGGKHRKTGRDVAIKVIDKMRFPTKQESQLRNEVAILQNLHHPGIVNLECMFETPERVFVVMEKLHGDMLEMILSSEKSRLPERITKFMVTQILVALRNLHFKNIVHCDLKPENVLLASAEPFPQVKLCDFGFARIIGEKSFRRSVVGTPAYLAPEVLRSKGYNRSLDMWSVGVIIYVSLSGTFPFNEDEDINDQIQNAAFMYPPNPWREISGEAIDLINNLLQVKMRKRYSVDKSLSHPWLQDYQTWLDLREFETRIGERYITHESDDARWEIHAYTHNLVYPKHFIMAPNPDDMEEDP
Particulars: at 0.1 µM.

Experiment [13] concerns the target T4, Serine/threonine-protein kinase D3 (Homo sapiens). The conditions noted are these: at 1 µM.
For experiment [14], the target named is T5, cGMP-dependent protein kinase 1 (Homo sapiens) (UniProt Q13976).
T5 sequence (whole entry): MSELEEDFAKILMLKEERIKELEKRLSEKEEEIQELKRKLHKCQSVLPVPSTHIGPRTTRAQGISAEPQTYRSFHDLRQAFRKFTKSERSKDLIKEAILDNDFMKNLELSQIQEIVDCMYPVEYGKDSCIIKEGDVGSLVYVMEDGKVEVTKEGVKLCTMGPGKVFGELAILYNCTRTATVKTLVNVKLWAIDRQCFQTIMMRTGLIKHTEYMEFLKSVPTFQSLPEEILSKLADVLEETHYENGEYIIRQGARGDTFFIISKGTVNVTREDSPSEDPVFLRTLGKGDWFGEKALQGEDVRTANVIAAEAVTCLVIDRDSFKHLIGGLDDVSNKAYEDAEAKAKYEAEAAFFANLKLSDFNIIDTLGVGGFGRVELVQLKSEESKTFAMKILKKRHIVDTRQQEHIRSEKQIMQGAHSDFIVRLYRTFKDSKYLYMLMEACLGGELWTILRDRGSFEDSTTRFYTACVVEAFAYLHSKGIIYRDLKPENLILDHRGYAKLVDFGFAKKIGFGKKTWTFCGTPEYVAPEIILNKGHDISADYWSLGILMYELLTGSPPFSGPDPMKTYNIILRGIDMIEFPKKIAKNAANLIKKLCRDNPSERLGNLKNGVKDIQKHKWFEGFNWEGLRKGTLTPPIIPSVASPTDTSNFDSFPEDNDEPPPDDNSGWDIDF
The conditions noted are these: at 0.1 µM.

Experiment [15] addresses T5, cGMP-dependent protein kinase 1 (Homo sapiens). The conditions noted are these: at 1 µM.
Experiment [16] has as its target T6, cGMP-dependent protein kinase 2 (Homo sapiens) (UniProt Q13237).
T6 sequence (whole entry): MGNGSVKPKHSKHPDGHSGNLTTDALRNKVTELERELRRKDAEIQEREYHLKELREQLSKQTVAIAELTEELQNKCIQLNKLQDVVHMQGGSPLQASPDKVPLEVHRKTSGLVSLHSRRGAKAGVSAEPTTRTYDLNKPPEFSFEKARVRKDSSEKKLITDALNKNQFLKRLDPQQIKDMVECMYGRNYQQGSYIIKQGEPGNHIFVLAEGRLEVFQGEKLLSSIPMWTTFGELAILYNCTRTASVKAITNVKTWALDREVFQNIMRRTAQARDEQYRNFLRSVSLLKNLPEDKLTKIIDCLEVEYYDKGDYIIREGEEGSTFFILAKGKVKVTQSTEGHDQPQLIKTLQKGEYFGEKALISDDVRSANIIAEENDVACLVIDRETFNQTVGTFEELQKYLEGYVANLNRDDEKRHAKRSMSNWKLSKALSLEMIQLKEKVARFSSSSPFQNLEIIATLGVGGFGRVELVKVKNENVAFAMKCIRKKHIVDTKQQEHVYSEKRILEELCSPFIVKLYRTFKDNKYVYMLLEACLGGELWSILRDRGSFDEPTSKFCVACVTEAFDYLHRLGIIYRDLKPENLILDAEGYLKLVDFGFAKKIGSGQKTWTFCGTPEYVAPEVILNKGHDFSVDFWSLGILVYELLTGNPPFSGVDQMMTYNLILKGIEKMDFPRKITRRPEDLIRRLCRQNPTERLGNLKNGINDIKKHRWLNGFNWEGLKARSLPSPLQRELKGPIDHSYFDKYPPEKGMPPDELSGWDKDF
The conditions noted are these: at 0.1 µM.

Experiment [17] deals with T6, cGMP-dependent protein kinase 2 (Homo sapiens). The conditions noted are these: at 1 µM.
In experiment [18] the target is T7, cAMP-dependent protein kinase catalytic subunit PRKX (Homo sapiens) (UniProt P51817).
T7 sequence (whole entry): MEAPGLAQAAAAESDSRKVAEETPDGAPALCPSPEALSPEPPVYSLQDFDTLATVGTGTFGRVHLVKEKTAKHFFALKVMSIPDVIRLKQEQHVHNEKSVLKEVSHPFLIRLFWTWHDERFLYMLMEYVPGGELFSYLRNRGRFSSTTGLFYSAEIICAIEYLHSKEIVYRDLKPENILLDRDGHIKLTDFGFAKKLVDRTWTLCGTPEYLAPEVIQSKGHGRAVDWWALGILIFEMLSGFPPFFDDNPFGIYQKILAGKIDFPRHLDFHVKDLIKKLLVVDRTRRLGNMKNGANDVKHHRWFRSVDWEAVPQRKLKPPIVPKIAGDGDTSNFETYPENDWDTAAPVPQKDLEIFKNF
Particulars: at 0.1 µM.

In experiment [19] the target is T7, cAMP-dependent protein kinase catalytic subunit PRKX (Homo sapiens). Particulars: at 1 µM.
The target of experiment [20] is Rho-associated protein kinase 1 (Homo sapiens) (UniProt Q13464). Particulars: at 0.1 µM.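 Also: values are mean percent inhibition of ROCK1.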

The structures appear in SMILES notation.

Chain of Protein kinase C beta type (Homo sapiens) (P05771 2-671 limits assumed): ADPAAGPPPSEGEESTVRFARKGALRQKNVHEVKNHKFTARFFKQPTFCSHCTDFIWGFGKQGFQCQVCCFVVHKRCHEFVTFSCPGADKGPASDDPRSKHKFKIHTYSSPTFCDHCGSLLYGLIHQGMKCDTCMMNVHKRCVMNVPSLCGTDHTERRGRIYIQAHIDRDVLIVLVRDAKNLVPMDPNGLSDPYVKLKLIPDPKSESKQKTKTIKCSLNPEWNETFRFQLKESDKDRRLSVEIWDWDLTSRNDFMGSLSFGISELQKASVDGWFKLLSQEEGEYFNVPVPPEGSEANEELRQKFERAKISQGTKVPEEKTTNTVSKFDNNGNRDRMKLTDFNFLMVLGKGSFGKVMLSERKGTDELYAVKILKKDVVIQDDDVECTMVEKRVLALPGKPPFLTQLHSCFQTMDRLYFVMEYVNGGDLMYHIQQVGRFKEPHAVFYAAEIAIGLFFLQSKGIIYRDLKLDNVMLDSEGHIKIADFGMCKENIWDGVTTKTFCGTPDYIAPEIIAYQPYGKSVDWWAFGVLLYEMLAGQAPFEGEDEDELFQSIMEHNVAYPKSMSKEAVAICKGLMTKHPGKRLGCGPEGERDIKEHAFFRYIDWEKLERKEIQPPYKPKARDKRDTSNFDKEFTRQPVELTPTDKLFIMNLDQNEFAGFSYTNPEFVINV
Chain of Protein kinase C theta type (Homo sapiens) (Q04759 whole entry, looked up): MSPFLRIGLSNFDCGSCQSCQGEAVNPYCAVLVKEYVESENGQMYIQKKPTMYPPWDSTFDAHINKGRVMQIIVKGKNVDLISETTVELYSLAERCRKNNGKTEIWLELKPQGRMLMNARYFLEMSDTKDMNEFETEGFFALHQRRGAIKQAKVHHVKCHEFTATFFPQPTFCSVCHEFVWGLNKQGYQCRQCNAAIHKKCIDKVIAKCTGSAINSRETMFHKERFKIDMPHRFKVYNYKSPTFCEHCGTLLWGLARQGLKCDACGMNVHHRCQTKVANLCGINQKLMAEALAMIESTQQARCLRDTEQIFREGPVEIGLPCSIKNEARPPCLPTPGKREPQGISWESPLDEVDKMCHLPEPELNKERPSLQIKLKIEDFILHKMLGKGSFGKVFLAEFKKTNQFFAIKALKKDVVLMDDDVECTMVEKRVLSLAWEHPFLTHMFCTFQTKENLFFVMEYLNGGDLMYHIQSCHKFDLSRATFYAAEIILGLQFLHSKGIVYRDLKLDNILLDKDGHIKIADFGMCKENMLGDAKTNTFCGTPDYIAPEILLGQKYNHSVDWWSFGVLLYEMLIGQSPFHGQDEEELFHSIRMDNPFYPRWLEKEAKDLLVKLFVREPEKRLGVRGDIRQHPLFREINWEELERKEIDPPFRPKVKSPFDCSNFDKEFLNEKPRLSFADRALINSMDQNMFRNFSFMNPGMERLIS
Chain of Rho-associated protein kinase 1 (Homo sapiens) (Q13464 2-1354 limits assumed): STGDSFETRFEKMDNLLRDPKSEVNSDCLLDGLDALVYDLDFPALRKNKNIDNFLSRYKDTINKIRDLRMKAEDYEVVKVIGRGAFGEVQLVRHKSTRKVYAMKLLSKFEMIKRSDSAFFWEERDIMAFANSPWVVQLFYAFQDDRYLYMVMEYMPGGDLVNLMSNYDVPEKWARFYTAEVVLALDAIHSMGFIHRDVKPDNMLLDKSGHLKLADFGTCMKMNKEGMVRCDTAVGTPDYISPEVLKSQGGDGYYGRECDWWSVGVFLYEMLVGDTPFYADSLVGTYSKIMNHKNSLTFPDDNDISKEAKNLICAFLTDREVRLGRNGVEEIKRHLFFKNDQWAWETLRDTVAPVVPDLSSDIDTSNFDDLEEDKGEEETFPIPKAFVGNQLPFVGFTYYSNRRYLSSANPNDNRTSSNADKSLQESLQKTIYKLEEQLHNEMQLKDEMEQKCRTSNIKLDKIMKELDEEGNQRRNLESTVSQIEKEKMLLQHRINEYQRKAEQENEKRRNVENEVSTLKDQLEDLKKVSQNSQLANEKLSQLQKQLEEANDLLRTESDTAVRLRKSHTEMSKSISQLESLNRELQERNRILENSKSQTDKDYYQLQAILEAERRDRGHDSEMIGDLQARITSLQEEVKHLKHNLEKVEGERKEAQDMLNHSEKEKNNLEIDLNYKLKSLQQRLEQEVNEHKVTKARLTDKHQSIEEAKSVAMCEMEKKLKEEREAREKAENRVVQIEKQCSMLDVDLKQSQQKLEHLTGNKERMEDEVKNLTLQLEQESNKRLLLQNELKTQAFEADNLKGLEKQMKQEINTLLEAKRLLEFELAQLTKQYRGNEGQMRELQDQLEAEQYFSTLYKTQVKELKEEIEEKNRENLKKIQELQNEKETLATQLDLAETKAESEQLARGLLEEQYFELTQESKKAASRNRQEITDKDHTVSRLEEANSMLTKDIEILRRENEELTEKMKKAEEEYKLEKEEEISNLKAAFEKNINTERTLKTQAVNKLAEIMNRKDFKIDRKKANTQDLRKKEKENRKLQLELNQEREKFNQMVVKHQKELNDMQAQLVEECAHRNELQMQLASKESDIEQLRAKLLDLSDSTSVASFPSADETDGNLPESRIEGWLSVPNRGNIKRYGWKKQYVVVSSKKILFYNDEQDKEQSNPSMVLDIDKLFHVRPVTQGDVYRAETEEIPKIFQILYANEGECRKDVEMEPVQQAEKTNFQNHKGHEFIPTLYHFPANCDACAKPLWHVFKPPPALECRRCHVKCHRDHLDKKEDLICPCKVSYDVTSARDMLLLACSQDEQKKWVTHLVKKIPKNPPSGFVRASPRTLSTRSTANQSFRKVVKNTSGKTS

Usually inhibition stands for the change of the read-out against control, counted positive when it falls. Low values mean little suppression, high ones strong suppression. Turning to `c1ccc(-c2nc3n(c2-c2ccc4c(c2)OCO4)CCC3)nc1`, the inhibition is 2.8% in experiment [1]; 2.19% in experiment [2]; 3.9% in experiment [3]; 1.78% in [4]; 3.83% in experiment [5]; 1.96% in experiment [6]. The inhibition amounted to 4.57% in [7]; 1.92% in [8]; 5.43% in [9]; 1.94% in experiment [10]; 4.47% in experiment [11]; 2.58% in experiment [12]. The inhibition worked out at 5.25% in experiment [13]; 2.47% in [14]; 2.75% in [15]; 1.67% in [16]; 2.85% in experiment [17]; 0.87% in [18]. Further, the inhibition in [19] was 3.61%; in experiment [20], 3.64%.

As for `CCc1nn2ncccc2c1-c1ccnc(NC2CC2)n1`, the inhibition in [1] was found to be 4.3%; in experiment [2], 0.47%; in [3], 0.64%; in experiment [4] it was 0.97%; in [5], 1.63%; in experiment [6] it was 1.1%. Besides, the inhibition worked out at 3.32% in experiment [7]; 2.35% in experiment [8]; 4.56% in [9]; 2.36% in experiment [10]; 3.14% in experiment [11]; 1.73% in [12]. Also, the inhibition in [13] was found to be 2.57%; in experiment [14] it was 1.92%; in [15], 3.59%; in experiment [16] it was 0.96%; in [17], 3.27%; in [18], 1.66%. The inhibition is 0.72% in experiment [19] and 0.66% in experiment [20].
